Entries with a potency or affinity are not part of this list. Values without a mark were called inactive.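 How the source made its calls: active means a dose-response curve fit returns a half-maximal inhibitory concentration, extrapolated values included; inactive means the fit returns no such concentration.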
molecular target: HMG-CoA reductase [Enterococcus faecalis] (UniProt Q9FD70); test: class II HMG-CoA reductase inhibition potency – biochemical, Enterococcus faecalis, confirmation (AID 1233);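 further: 0% = full reaction carrier wells and 100% = background wells lacking mevalonate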; conditions: purified E. faecalis HMGR, NADPH absorbance 340 nm kinetics; series mostly up to 100 µM; inhibition: at the top concentration

Compound	inhibition [%]
CC(C)(C)[C@H]1C=C(C(=O)N2CCN(Cc3ccc4c(c3)OCO4)CC2)O[C@@H](OCc2ccc(CO)cc2)C1	-1.99
CCCCCC/C(C)=C1/SC(=S)NC1=O	-9.92
OCc1ccccc1CNCc1ccccc1	0.24
COc1ccc(CCNC2=CC(=O)N(c3ccc(F)cc3)C2=O)cc1	-0.17
Cc1cc(C)nc(N(C#N)CC(=O)N2CCC(C(N)=O)CC2)n1	-2.81
Cc1cc(C(=O)N/N=C2\CCCC(=O)C2)c(C)n1-c1ccccc1	-0.06
COc1ccc(CCNC(=O)CCNC(=O)c2ccc(Cl)cc2)cc1OC	-6.35
Cc1nc(SCC(=O)N2CC(=O)Nc3ccccc32)c2c(C)c(C)sc2n1	-5.79
CSc1ccc(C2CC(=O)Nc3nc(SC)[nH]c(=O)c32)cc1 (configuration not stated)	-0.1
C=CCn1cnc2c(c1=O)c1nc3ccccc3nc1n2/N=C/c1cc(OC)c(OC)c(OC)c1	-0.47
O=C(COc1ccc2ccc(=O)oc2c1)N1CCN(c2ccccc2)CC1	-2.7
O=C(NCC1CCCO1)c1ccc(Cl)c(F)c1F (configuration not stated)	-2.73
Cc1cccc(/C=N/NC(=O)c2cc(-c3cccnc3)nc3c2c(C)nn3-c2ccccc2)c1	-4.78
O=C(Cn1ncc2ccccc21)N1CCN(c2cccc(C(F)(F)F)c2)CC1	-4.82
CC(C(=O)NC1CCCc2ccccc21)N1CCN(c2ccc(F)cc2)CC1 (configuration not stated)	-4.6
COC(=O)CSc1ncc(C#N)c(N)n1	-9
O=C(CCc1ccccc1)Nc1ncc2c(n1)CCCC2=O	-1.28
O=C(c1ccco1)N1CCCN(Cc2cn[nH]c2-c2ccc(-c3ccccc3)cc2)CC1	0.24
CCN(CC)S(=O)(=O)c1ccc(C(=O)Nc2c3c(nn2C(C)(C)C)CS(=O)(=O)C3)cc1	-0.5

Compound	inhibition [%]
COc1ccc(-c2c(N)n[nH]c2C)cc1OC	-6.91
Cc1cc(Nc2cccc([N+](=O)[O-])c2)c2ccccc2n1	-2.62
COc1cc(OC)cc(C(=O)N[C@H](C(=O)OCn2nnc3ccccc3c2=O)C(C)C)c1	11.6
O=C(c1cccs1)N(c1ccc(F)cc1)C1C=CS(=O)(=O)C1 (configuration not stated)	-5.9
O=C(CSc1nc(-c2ccccc2)cs1)N1CCc2ccccc21	-6.01
Cc1ccc(NC(=O)c2cc(S(=O)(=O)NCCC3=CCCCC3)ccc2F)cc1	-1.4
O=C(O)CCCCCCC1C(=O)NC(=O)N1CCC(O)C1CCCCC1 (configuration not stated)	-3.19
CCOC(=O)Cc1csc(SCC(=O)c2c(N)n(CC(C)C)c(=O)n(C)c2=O)n1	-4.67
O=C(Nc1ccc2c(c1)OCO2)c1noc2c1CCCCC2	-1.8
O=C(Nc1ccc(N2CCCCC2)cc1)c1ccc2c(c1)OCCO2	-4.93
O=C(Nc1ccc(Cl)cc1)Nc1nnc(-c2ccncc2)s1	0.95
CC(=O)N1CC2(C)CN(C(C)=O)CC(C)(C1)C2	-9.15
O=C(N/N=C/C(Cl)=C/c1ccccc1)c1cnccn1	-8.76
COc1ccccc1CNC(=O)C1CCCN(S(=O)(=O)c2c(C)[nH]c(=O)[nH]c2=O)C1 (configuration not stated)	-6.01
CCCCC(=O)Nc1nnc(C2=COCCO2)o1	-4.28
COC(=O)c1ccc(NC(=O)Nc2ccccc2F)cc1	-8.11
N#CC(=C1CCCC1)c1nc(-c2ccc(Cl)cc2)cs1	9.54
CCCOP(=O)(OCCC)c1nc(-c2ccccc2)oc1NCc1ccccc1	0.1

From PubChem BioAssay AID1233 (SRMLSC, 2008)
